Data taken from the supplement of paper PMC10849652.
Targets with a hit are over-represented here; the source holds about 7,900 in all. About 0.6% of all pairs of compound and target were hits. Values without a mark were called inactive.

Columns and labels:
Assay in all cases: log2 fold change, soluble protein after heating vs DMSO (PISA); higher = thermal stabilisation; K562 cells, 10 uM, 30 min; active = over 0.2 and 3.5 SD of the protein, either way, in both replicates (recomputed)
[1] = compound: Cc1ccc(NC(=O)c2ccc(CN3CC[C@H](N(C)C)C3)c(C(F)(F)F)c2)cc1Nc1nccc(-c2cncnc2)n1 [bafetinib]
In short: (§1)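 K562 cells at 2×10^6 cells/mL were treated for 30 min with 10 μM compound, and aliquots were heated for 3 min over 48°C-58°C before pooling. Extraction used PBS with 0.5% NP-40 at 4°C, and soluble protein was the supernatant after 21,000xg for 90 min, measured by TMTpro 16plex LC-MS/MS with channel sums equalised. Thermal stability values, relative to control samples and from duplicates, are log2 fold changes.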

[2] = compound: Cc1cccc(CC(=O)N2CCc3c2ccc(-c2cn(C)c4ncnc(N)c24)c3F)n1
In short: as §1

[3] = compound: Cc1cn(-c2cc(NC(=O)c3ccc(C)c(Nc4nccc(-c5cccnc5)n4)c3)cc(C(F)(F)F)c2)cn1 [nilotinib]
In short: as §1

[4] = compound: Cc1nc(Nc2n[nH]c3c2CN(C(=O)N[C@H](CN(C)C)c2ccccc2)C3(C)C)c2sccc2n1
In short: as §1

[5] = compound: Cc1nc(Nc2ncc(C(=O)Nc3c(C)cccc3Cl)s2)cc(N2CCN(CCO)CC2)n1 [dasatinib]
In short: as §1

[6] = compound: Cc1ncc(-c2ccnc(Nc3ccc(S(C)(=O)=O)cc3)n2)n1C(C)C
In short: as §1

[7] = compound: Cn1cc(-c2ccc3c(c2)CCN3C(=O)Cc2cccc(C(F)(F)F)c2)c2c(N)ncnc21
In short: as §1

[8] = compound: Cn1cc(-c2ccc3nnc(C(F)(F)c4ccc5ncccc5c4)n3n2)cn1
In short: as §1

[9] = compound: Cn1cncc1[C@@](N)(c1ccc(Cl)cc1)c1ccc2c(c1)c(-c1cccc(Cl)c1)cc(=O)n2C [tipifarnib]
In short: as §1

[10] = compound: FC(F)(F)c1ccc(/C=C/c2nc(COc3ccc(CCCCn4ccnn4)cc3)co2)cc1 [mubritinib]
In short: as §1

UniProt Q96PC5, sequence (Q96PC5 whole entry, looked up): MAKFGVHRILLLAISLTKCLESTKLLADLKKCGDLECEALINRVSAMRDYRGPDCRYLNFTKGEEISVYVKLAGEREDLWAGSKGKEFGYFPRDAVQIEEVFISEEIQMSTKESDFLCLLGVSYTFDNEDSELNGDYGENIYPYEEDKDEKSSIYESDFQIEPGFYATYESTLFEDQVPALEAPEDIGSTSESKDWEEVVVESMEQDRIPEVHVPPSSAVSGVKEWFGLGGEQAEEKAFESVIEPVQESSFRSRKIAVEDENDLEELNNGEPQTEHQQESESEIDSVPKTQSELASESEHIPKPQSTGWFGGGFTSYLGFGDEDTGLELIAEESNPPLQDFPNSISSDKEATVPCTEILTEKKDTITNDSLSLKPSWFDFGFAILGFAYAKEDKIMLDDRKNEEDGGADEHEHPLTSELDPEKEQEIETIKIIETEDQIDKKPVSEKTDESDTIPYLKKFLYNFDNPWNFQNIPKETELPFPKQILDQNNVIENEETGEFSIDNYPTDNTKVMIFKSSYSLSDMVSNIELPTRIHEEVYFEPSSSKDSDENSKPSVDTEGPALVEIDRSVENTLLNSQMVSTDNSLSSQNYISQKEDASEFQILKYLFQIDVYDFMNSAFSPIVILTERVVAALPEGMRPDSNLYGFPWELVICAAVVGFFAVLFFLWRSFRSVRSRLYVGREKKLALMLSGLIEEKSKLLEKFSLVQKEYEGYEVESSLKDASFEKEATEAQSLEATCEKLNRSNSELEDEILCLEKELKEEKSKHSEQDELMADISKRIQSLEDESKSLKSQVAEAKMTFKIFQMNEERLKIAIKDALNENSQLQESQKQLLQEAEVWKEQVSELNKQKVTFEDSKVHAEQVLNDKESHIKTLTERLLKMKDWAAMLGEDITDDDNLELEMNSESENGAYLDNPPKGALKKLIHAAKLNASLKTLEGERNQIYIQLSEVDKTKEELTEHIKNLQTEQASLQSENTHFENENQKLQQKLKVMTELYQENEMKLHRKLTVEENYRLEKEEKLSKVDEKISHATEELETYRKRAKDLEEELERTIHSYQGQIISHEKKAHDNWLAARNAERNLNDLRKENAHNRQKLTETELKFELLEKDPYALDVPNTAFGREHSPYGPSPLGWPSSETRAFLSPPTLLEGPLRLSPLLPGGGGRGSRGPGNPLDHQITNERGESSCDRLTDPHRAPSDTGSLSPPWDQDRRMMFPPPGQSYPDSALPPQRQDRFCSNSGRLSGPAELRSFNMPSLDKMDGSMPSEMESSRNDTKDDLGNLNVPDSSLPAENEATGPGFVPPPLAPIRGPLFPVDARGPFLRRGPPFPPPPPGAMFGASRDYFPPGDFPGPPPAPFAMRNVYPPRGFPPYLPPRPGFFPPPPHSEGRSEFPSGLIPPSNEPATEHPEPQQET
UniProt Q9NQ29, sequence (Q9NQ29 whole entry, looked up): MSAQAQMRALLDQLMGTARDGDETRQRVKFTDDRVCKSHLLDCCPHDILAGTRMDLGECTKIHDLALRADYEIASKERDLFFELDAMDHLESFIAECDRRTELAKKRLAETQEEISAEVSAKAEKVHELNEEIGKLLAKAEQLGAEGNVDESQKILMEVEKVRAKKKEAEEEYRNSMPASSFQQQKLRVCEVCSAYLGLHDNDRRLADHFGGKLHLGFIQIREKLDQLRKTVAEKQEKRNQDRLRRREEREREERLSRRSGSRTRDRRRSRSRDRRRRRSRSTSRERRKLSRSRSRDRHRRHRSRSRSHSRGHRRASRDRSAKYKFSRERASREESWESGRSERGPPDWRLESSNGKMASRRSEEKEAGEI
UniProt P46734, sequence (P46734 whole entry, looked up): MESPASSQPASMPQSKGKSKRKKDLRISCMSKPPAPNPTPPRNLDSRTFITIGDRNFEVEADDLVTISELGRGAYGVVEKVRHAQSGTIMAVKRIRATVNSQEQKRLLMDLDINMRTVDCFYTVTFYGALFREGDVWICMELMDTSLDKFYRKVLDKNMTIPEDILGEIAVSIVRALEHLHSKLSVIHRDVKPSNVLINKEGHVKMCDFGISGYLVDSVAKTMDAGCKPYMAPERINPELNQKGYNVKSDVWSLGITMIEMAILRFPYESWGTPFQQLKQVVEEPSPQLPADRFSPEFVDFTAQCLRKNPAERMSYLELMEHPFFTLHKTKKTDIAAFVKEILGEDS
UniProt O95232, sequence (O95232 whole entry, looked up): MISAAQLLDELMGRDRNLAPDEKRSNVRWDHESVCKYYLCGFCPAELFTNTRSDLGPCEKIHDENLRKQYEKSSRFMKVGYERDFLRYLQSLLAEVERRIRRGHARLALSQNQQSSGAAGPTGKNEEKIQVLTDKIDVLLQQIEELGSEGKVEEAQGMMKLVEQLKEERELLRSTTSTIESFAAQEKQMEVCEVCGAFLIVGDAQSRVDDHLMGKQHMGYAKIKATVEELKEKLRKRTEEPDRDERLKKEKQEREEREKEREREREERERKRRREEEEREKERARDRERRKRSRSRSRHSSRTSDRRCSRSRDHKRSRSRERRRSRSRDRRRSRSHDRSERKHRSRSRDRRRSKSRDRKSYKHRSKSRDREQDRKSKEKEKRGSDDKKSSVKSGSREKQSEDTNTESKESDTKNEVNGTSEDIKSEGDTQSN
UniProt Q9UBF1, sequence (Q9UBF1 whole entry, looked up): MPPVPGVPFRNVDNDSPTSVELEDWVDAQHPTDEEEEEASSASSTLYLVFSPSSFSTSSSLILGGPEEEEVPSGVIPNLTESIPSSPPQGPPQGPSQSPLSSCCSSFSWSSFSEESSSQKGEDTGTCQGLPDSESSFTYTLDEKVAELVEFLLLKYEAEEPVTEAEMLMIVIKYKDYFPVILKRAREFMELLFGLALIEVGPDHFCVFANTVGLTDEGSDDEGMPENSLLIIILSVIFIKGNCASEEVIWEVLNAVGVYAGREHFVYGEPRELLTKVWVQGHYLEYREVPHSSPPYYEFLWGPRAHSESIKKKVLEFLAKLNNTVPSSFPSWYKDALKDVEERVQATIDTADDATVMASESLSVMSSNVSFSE
UniProt O95373, sequence (O95373 whole entry, looked up): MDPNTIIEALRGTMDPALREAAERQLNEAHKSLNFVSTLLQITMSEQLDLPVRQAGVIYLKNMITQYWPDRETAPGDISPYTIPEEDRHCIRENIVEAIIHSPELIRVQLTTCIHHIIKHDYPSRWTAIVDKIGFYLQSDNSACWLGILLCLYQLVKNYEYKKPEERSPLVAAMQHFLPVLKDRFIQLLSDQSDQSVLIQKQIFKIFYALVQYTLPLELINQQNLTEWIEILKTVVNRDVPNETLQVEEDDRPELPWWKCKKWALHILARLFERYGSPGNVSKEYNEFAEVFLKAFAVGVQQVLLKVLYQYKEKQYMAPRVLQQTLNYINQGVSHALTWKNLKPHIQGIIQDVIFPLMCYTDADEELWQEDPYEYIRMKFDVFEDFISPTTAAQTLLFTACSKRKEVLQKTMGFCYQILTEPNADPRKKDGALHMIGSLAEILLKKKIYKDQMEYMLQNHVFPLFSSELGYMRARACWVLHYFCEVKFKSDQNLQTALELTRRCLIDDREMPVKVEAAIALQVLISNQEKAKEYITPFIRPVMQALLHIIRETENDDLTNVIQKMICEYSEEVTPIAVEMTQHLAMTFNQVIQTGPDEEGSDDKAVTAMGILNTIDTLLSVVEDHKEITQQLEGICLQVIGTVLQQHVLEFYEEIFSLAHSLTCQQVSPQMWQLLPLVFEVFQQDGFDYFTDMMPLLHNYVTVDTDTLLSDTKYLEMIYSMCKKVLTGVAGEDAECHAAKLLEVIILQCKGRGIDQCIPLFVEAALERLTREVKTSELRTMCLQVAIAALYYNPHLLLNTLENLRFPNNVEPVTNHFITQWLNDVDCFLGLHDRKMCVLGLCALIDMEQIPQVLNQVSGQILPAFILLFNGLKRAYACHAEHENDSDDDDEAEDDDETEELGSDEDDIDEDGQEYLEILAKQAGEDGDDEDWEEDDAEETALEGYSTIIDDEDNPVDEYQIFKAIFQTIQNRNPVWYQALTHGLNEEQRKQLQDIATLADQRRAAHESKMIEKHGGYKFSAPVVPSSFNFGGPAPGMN
UniProt P33947, sequence (P33947 whole entry, looked up): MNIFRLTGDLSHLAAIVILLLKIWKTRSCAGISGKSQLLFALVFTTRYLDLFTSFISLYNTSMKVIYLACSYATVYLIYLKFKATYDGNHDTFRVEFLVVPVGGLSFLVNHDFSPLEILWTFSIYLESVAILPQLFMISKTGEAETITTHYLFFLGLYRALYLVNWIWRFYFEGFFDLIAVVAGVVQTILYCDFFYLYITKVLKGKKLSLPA
UniProt Q9H1B7, sequence (Q9H1B7 whole entry, looked up): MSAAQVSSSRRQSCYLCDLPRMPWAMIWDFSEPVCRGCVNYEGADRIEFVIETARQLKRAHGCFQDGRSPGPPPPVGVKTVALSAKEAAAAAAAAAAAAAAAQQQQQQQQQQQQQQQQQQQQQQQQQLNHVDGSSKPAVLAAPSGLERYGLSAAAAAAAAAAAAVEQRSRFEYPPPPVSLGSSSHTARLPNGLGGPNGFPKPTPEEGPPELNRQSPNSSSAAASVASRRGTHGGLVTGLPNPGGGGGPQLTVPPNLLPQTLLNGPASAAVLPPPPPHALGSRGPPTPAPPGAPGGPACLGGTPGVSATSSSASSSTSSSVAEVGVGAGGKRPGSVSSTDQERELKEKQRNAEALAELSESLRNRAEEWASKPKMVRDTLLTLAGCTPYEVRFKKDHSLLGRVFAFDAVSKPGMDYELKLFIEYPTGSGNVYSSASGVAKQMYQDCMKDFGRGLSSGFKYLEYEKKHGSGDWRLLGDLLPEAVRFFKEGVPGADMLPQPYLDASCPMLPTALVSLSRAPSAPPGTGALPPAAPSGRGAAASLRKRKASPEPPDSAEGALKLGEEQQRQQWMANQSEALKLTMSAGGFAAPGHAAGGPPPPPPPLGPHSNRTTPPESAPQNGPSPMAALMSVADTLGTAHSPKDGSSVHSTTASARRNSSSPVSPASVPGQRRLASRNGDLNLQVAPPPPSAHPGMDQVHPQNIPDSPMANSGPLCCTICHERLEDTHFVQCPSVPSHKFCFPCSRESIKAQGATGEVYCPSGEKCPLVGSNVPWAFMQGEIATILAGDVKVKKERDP

Row | Target | log2 fold change [1] | log2 fold change [2] | log2 fold change [3] | log2 fold change [4] | log2 fold change [5] | log2 fold change [6] | log2 fold change [7] | log2 fold change [8] | log2 fold change [9] | log2 fold change [10]
1 | IRF2BPL (UniProt Q9H1B7) | -0.038 | 0.012 | -0.07 | -0.034 | -0.034 | -0.029 | 0.083 | -0.084 | -0.067 | -0.055
2 | MAP2K7 isoform 4 (UniProt O14733) | -0.086 | 0 | -0.035 | 0.025 | -0.075 | -0.039 | -0.006 | 0.02 | 0.027 | -0.018
3 | IPP (UniProt Q9Y573) | -0.225 |  |  |  |  |  |  |  |  | 
4 | LUC7L3 (UniProt O95232) | 0.001 | -0.001 | 0.091 | -2.05 (active) | -0.037 | 0.052 | 0.007 | -0.019 | 0.036 | 0.02
5 | IMMT isoform 4 (UniProt Q16891) | -0.119 | 0.018 | -0.038 | 0.004 | -0.019 | 0.003 | 0.015 | 0.018 | -0.03 | 0.012
6 | LAMP2 (UniProt P13473) | -0.124 | -0.051 | 0.002 | -0.014 | 0.017 | 0.014 | 0.048 | 0.035 | 0.14 | 0.017
7 | KSR1 (UniProt Q8IVT5) | 0.035 | -0.052 | -0.052 | -0.303 | -0.228 | -0.021 | 0.003 | -0.129 | -0.086 | -0.233
8 | LARP7 isoform 3 (UniProt Q4G0J3) | -0.045 | 0.041 | 0.01 | -0.298 (active) | -0.063 | -0.249 | 0.021 | 0.029 | 0.021 | -0.05
9 | MGST3 (UniProt O14880) | -0.085 | -0.002 | 0.01 | 0.012 | 0.069 | -0.056 | 0.004 | -0.026 | 0.019 | -0.094
10 | INPP1 (UniProt P49441) | 0.003 | 0.094 | -0.001 | 0.067 | 0.027 | 0.053 | 0.037 | 0.027 | -0.135 | 0.15
11 | MAGEC2 (UniProt Q9UBF1) | -0.024 | -0.065 | -0.02 | 0.021 | 0.059 | 0 | -0.056 | -0.07 | -0.02 | -0.015
12 | MIA2 (UniProt Q96PC5) | -0.068 | -0.029 | -0.002 | -0.048 | -0.051 | -0.038 | -0.058 | 0.041 | 0.029 | -0.046
13 | MAP2K3 isoform 3 (UniProt P46734) | -0.071 | 0.096 | -0.019 | 0.021 | -0.04 | -0.049 | 0.005 | -0.083 | 0.08 | -0.145
14 | MDC1 (UniProt Q14676) | -0.1 | -0.269 | 0.037 | 0.02 | 0.398 | -0.191 | -0.031 | -0.043 | 0.058 | -0.038
15 | MAPKAPK3 (UniProt Q16644) | 0.258 | 0 | 0.281 | -0.03 | 0.002 | -0.032 | -0.005 | 0 | -0.048 | -0.04
16 | KIFBP (UniProt Q96EK5) | 0.006 | 0.094 | -0.162 | -0.079 | -0.114 | -0.004 | -0.084 | -0.046 | -0.063 | -0.078
17 | MAP4 (UniProt E7EVA0) | 0.311 | -0.028 | -0.014 | 0.015 | 0.168 | -0.018 | -0.166 | -0.036 | 0.019 | 0.055
18 | MARCKSL1 (UniProt P49006) | 0.04 | -0.087 | 0.003 | 0.014 | 0.062 | 0.009 | -0.008 | -0.004 | 0.034 | 0.005
19 | IPO9 (UniProt Q96P70) | 0.019 | 0.031 | -0.016 | -0.06 | 0.04 | 0.011 | -0.069 | -0.06 | -0.084 | -0.005
20 | MAP2K2 (UniProt P36507) | -0.081 | 0.007 | -0.003 | -0.154 | -0.092 | -0.018 | 0.023 | 0.098 | 0.015 | 0.017
21 | MED25 isoform 3 (UniProt Q71SY5) | 0.09 | 0.217 | -0.013 | 0.003 | -0.049 | -0.09 | -0.071 | 0.076 | 0.054 | -0.308
22 | MIF (UniProt P14174) | 0.012 | 0.034 | 0.088 | 0 | 0.052 | -0.052 | 0.067 | 0.076 | -0.029 | 0.021
23 | LSS (UniProt P48449) | 0.393 | 0 | -0.046 | 0.047 | 0 | 0.013 | 0.145 | 0 | -0.039 | 0.193
24 | KLHL18 (UniProt O94889) | 0.027 | -0.252 | 0.005 | -0.021 | -0.187 | 0.025 | 0.061 | -0.027 | 0.044 | -0.017
25 | KCT2 (UniProt Q8NC54) | -0.114 | 0.045 | -0.01 | -0.023 | 0.045 | 0.021 | 0.01 | 0.073 | 0.125 | 0.052
26 | KDELR2 (UniProt P33947) | -0.088 | 0.072 | -0.069 | 0.035 | 0.097 | -0.082 | 0.194 | 0.264 | 0.125 | -0.049
27 | IPO7 (UniProt O95373) | -0.018 | 0.035 | -0.058 | -0.044 | -0.074 | -0.091 | -0.018 | 0.008 | -0.126 | 0.079
28 | LMBRD1 (UniProt Q9NUN5) | -0.065 | 0.01 | -0.006 | -0.062 | 0.064 | 0.026 | -0.139 | 0.014 | -0.156 | 0.08
29 | MAPK9 (UniProt P45984) | -0.112 | 0.003 | -0.023 | 0.047 | -0.044 | 0.134 | 0.042 | 0.04 | 0.015 | -0.059
30 | LUC7L (UniProt Q9NQ29) | 0.057 | -0.046 | 0.049 | -1.71 (active) | 0.062 | 0.109 | -0.095 | -0.054 | 0.049 | -0.099
